{
  "source": "the supplement of paper PMC12024529",
  "data": [
    {"tested_on": "HEK293 WT BDD-FVIII-Gluc", "experiment": "secreted FVIII-Gluc luciferase Z-score vs DMSO control; higher = more FVIII-Gluc secretion", "conditions": "5 µM", "experimental": "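Natural plant-compound library (480 compounds, ST catalogue IDs) screened on HEK293 cells stably expressing WT BDD-FVIII-Gaussia luciferase fusion at 5 µM. Secreted Gluc activity in the medium is given as a Z-score relative to DMSO controls.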", "values": [
      {"molecule": "Cc1cn([C@H]2C[C@H](O)[C@@H](CO)O2)c(=O)[nH]c1=O", "secreted FVIII-Gluc luciferase Z-score": 0.713},
      {"molecule": "O=C1C[C@@H]2[C@@H](CO)[C@H](O)C[C@@H]2O1", "secreted FVIII-Gluc luciferase Z-score": 0.258},
      {"molecule": "COc1cc(C(=O)OC2CC(C)=CCC3(C)CCC(O)(C(C)C)C23)ccc1O", "note": "(stereo not given)", "secreted FVIII-Gluc luciferase Z-score": -0.405},
      {"molecule": "N=C(N)NCCC[C@H](N)C(=O)O", "secreted FVIII-Gluc luciferase Z-score": 0.938},
      {"molecule": "O=C(O)C(=O)Cc1ccccc1", "secreted FVIII-Gluc luciferase Z-score": 0.46},
      {"molecule": "CCOC(=O)C1=C[C@]2(CC)CCCN3CCc4c(n1c1ccccc41)[C@@H]32", "secreted FVIII-Gluc luciferase Z-score": 0.132},
      {"molecule": "COc1ccc2c(=O)cc(-c3ccccc3)oc2c1O", "secreted FVIII-Gluc luciferase Z-score": 0.609},
      {"molecule": "COc1cc2c(C(=O)c3ccccc3)c3c4c(cc(OC)c(OC)c4c2cc1OC)CCN3C", "secreted FVIII-Gluc luciferase Z-score": -1.18},
      {"molecule": "CC(=O)OC1CCC2(C)C(CCC3(C)C2C(=O)C=C2C4CC(C)(C(=O)OCCN5CCCCC5)CCC4(C)CCC23C)C1(C)C", "note": "(stereo not given)", "secreted FVIII-Gluc luciferase Z-score": 0.64},
      {"molecule": "COC(=O)[C@H]1[C@H]2C[C@H]3c4[nH]c5ccccc5c4CCN3C[C@H]2CC[C@@H]1O", "secreted FVIII-Gluc luciferase Z-score": -0.252},
      {"molecule": "Oc1cc(O)c2c(c1)O[C@H](c1ccc(O)c(O)c1)[C@@H](O)C2", "secreted FVIII-Gluc luciferase Z-score": 0.0727},
      {"molecule": "CN1C(CC(=O)c2ccccc2)CCC[C@H]1CC(O)c1ccccc1", "note": "(stereo not given in full)", "secreted FVIII-Gluc luciferase Z-score": -0.246},
      {"molecule": "CC1OC(OCC2OC(Oc3c(-c4ccc(O)c(O)c4)oc4cc(O)cc(O)c4c3=O)C(O)C(O)C2O)C(O)C(O)C1O", "note": "(stereo not given)", "secreted FVIII-Gluc luciferase Z-score": -0.909},
      {"molecule": "O=C1c2ccccc2C(=O)c2c1ccc(O)c2O", "secreted FVIII-Gluc luciferase Z-score": 0.508},
      {"molecule": "COc1cc2c(Cc3c4c5c(cc(OC)c(OC)c5c5c(OC)c(OC)ccc35)CCN4C)c3c4c(cc(OC)c(OC)c4c2cc1OC)CCN3C", "secreted FVIII-Gluc luciferase Z-score": -0.165},
      {"molecule": "C=C1CC/C=C(\\C)CC[C@@H]2[C@@H]1CC2(C)C", "secreted FVIII-Gluc luciferase Z-score": 0.299},
      {"molecule": "C[C@H]1c2ccoc2CC2[C@H]1CCC1[C@@](C)(CC(=O)O)CCC[C@]21C", "note": "(stereo not given in full)", "secreted FVIII-Gluc luciferase Z-score": 0.392},
      {"molecule": "COc1ccc2c3c1O[C@H]1C[C@@H](O)C=C[C@@]31CCN(C)C2", "secreted FVIII-Gluc luciferase Z-score": 0.615},
      {"molecule": "CC1=C(/C=C/C(C)=C/C=C/C(C)=C/C(=O)O)C(C)(C)CCC1", "secreted FVIII-Gluc luciferase Z-score": -0.377},
      {"molecule": "NCC1OC(OC2C(CO)OC(OC3C(O)C(N)CC(N)C3OC3OC(CO)C(O)CC3N)C2O)C(N)C(O)C1OC1OC(CO)C(O)C(O)C1O", "note": "(stereo not given)", "secreted FVIII-Gluc luciferase Z-score": 1.54},
      {"molecule": "O=c1ccn([C@@H]2O[C@H](CO)[C@@H](O)[C@H]2O)c(=O)[nH]1", "secreted FVIII-Gluc luciferase Z-score": 0.943},
      {"molecule": "O=C(O)c1cc(=O)c2ccccc2[nH]1", "secreted FVIII-Gluc luciferase Z-score": 0.496},
      {"molecule": "COc1cc(/C=C/C(=O)N2CCCCC2=O)cc(OC)c1OC", "secreted FVIII-Gluc luciferase Z-score": 1.28},
      {"molecule": "C[C@H]1[C@H](C)CC[C@]2(C(=O)O)CC[C@]3(C)C(=CCC4[C@@]5(C)C[C@@H](O)[C@H](O)[C@@](C)(CO)[C@@H]5CC[C@]43C)[C@H]12", "note": "(stereo not given in full)", "secreted FVIII-Gluc luciferase Z-score": -0.822},
      {"molecule": "COc1cc2cc(Oc3ccc4ccc(=O)oc4c3)c(=O)oc2cc1O", "secreted FVIII-Gluc luciferase Z-score": 0.379},
      {"molecule": "C=C1C(=O)OC2C[C@@]3(C)CCCC(=C)[C@@H]3CC12", "note": "(stereo not given in full)", "secreted FVIII-Gluc luciferase Z-score": -0.82},
      {"molecule": "C=C[C@@](C)(O)CC[C@@H]1[C@@]2(C)CCCC(C)(C)[C@@H]2CC[C@@]1(C)O", "secreted FVIII-Gluc luciferase Z-score": 0.556},
      {"molecule": "Cn1c(=O)c2c(ncn2C)n(C)c1=O", "secreted FVIII-Gluc luciferase Z-score": -0.0716},
      {"molecule": "CN1CCc2cccc3c2C1Cc1ccc(O)c(O)c1-3", "note": "(stereo not given)", "secreted FVIII-Gluc luciferase Z-score": -0.131},
      {"molecule": "CC(C)=CCC/C(C)=C\\COc1c2ccoc2cc2oc(=O)ccc12", "secreted FVIII-Gluc luciferase Z-score": -0.466},
      {"molecule": "CC(=O)O[C@H]1C(=O)[C@@]2(C)C([C@H](OC(=O)c3ccccc3)[C@]3(O)C[C@H](OC(=O)[C@@H](O)[C@@H](NC(=O)c4ccccc4)c4ccccc4)C(C)=C1C3(C)C)[C@]1(OC(C)=O)CO[C@@H]1C[C@@H]2O", "note": "(stereo not given in full)", "secreted FVIII-Gluc luciferase Z-score": -3.56},
      {"molecule": "C[C@H]1[C@H]2CC[C@H]3[C@@H]4CC=C5C[C@@H](N(C)C)CC[C@]5(C)[C@H]4CC[C@]23CN1C", "secreted FVIII-Gluc luciferase Z-score": 0.23},
      {"molecule": "O=c1c(O)c(-c2ccc(O)cc2)oc2cc(O)ccc12", "secreted FVIII-Gluc luciferase Z-score": 0.511},
      {"molecule": "O=c1[nH]cnc2c1ncn2C1OC(CO)C(O)C1O", "note": "(stereo not given)", "secreted FVIII-Gluc luciferase Z-score": -0.0892},
      {"molecule": "COc1cc2oc(=O)cc(C)c2cc1OC", "secreted FVIII-Gluc luciferase Z-score": 0.58},
      {"molecule": "O=c1cc(-c2ccccc2O)oc2cc(O)cc(O)c12", "secreted FVIII-Gluc luciferase Z-score": 0.64},
      {"molecule": "CCc1cn(C2CC(O)C(CO)O2)c(=O)[nH]c1=O", "note": "(stereo not given)", "secreted FVIII-Gluc luciferase Z-score": -0.382},
      {"molecule": "Nc1nc2c(ncn2[C@H]2C[C@H](O)[C@@H](COP(=O)(O)O)O2)c(=O)[nH]1", "secreted FVIII-Gluc luciferase Z-score": 0.653},
      {"molecule": "Nc1nc2ncc(CNc3ccc(C(=O)NC(CCC(=O)O)C(=O)O)cc3)nc2c(=O)[nH]1", "note": "(stereo not given)", "secreted FVIII-Gluc luciferase Z-score": -0.865},
      {"molecule": "CC(=O)Nc1nc2nc[nH]c2c(=O)[nH]1", "secreted FVIII-Gluc luciferase Z-score": 0.475}
    ]}
  ]
}
